“And” between values parts separate entries of the source, which are not always exact repeats. Equal entries are not always repeated. Screen size: about 410,000 compounds; about 18,000 (4.4%) were called active. Inconclusive results (about 7%) are left out. This excerpt belongs to a sample that is enriched for actives. A number with no mark means an inactive call. Rule as the data show it: active = activity change below about -60%; inconclusive = no clear call, values can overlap the other calls; inactive = above about -39%.
Assay: qHTS Assay for inhibitors of the human cytomegalovirus (HCMV)
Settings: HFF cells, HCMV-luciferase reporter, 72 h; at 57.5 µM; hits give low values
Procedure, shortened: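 Screen run at 2 compound doses on HFFs infected with reporter HCMV, MOI 1 PFU/cell. Luciferase activity from cell lysates at 72 h post infection gave inhibition relative to buffer-only and Salinomycin wells.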
% is scaled to controls: 0 for no effect and ±100 for the full control effect.

SMILES	activity change, negative = inhibition
Cc1ccccc1C(=O)Nc1sc2c(c1C(=O)N1CCC(C)CC1)CCCC2	-11.9%
O=S(=O)(NCCc1nnc2ccc(SCc3ccc(Cl)cc3Cl)nn12)c1ccccc1	5.81%
COc1ccc(S(=O)(=O)c2c(Nc3ccc(C)cc3)sc(C(=O)c3ccc(C)cc3)c2N)cc1	-10.2%
Cc1ccc(S(=O)(=O)c2c(Nc3cccc(Cl)c3)sc(C(=O)c3ccc4c(c3)OCO4)c2N)cc1	9.79%
COCCNC(=O)c1cc(-c2cccc(Cl)c2)on1	-70.5% (active)
CCOCCn1ccc2c(OCC(=O)NCc3ccc(C)cc3)cccc2c1=O	22.4%
CCN(C(=O)Cn1cc(S(=O)(=O)N2CCN(c3ccccc3F)CC2)c2ccccc2c1=O)c1ccc(C)c(C)c1	3.86%
O=C(Cn1ncc2c3ccccc3n(Cc3ccccc3)c2c1=O)NCc1ccccn1	-12.1% and -33.7%
COC(=O)[C@@]1(Cc2ccc(F)cc2)[C@H]2c3cc(C(=O)N4CCCC4)n(C[C@H](O)CO)c3C[C@H]2CN1C(=O)c1ccccc1	5.98%
COc1ccc(Cl)cc1CSc1ncn[nH]1	-63.2% (active)
CCC(=O)N1CCc2cc(S(=O)(=O)NCCC(=O)Nc3cccc(C)c3C)ccc21	4.12%
COCCCNC(=O)[C@H]1N2C(=O)c3ccccc3C2SC1(C)C (some centres not stated)	36.2%
Nc1nnc2c(C(F)(F)F)nc3ccccc3n12	1.13%
COc1cc(Cn2c3ccc(NC(=O)CC(C)c4ccccc4)cc3c(=O)n2C)ccc1F (configuration not stated)	-10.4%
Cc1cccc(NC(=O)CSc2nc3c(oc4ccccc43)c(=O)n2-c2ccc(F)cc2)c1	-12%
CCN(C(=O)CSc1cccc[n+]1[O-])c1ccccc1	-32.1%
Cc1ccc2[nH]c(=O)c(CC=C(Cl)Cl)c(C)c2c1	-11.6%
O=C(Cn1c(=O)n(-c2ccc(F)cc2)c(=O)c2sccc21)Nc1cccc(C(F)(F)F)c1	-5.68%
COc1ccccc1C(=O)COC(=O)COc1ccc(C#N)cc1	-31.6%

SMILES	activity change, negative = inhibition
CC(OC(=O)c1c(F)cccc1F)C(=O)NCCC1=CCCCC1 (configuration not stated)	20.1%
Cc1nnc(C)n1-c1ccc(C(=O)Nc2cccc(Br)c2)cc1	33.2%
COc1ccc(/C=C(\C#N)C(=O)OCC(=O)N(C)C2CCS(=O)(=O)C2)cc1 (configuration not stated)	-87.3% (active)
O=c1oc2ccccc2cc1-c1csc(Nc2ccc(O)cc2)n1	-87.2% (active)
CN1CCN(Cc2nc3c(c(=O)n(C)c(=O)n3C)n2Cc2cccc3ccccc23)CC1	-10.2%
C[C@@H](NC(=O)OC(C)(C)C)c1nnc(S(=O)(=O)Cc2ccccc2)o1	-105% (active)
CCOC(=O)[C@]12CCC=C1N(Cc1ccco1)C(=O)[C@H](CC(=O)N1CCSCC1)C2	-10.1%
CCc1nn(CC(=O)Nc2cc(C)cc(C)c2)c(=O)c2cc3sccc3n12	-8.76%
Cc1ccc(CS(=O)(=O)c2ncc(Cl)c(C(=O)Nc3nnc(C)s3)n2)cc1	-111% (active)
Cn1nnc2c(N3CCN(c4ccccc4)CC3)ncnc21	-1.12%
Cc1nnc(SCC(=O)N(C(C)C)C(C)C)nc1C	-39.9%
Cc1ccc2oc(=O)c3cnn(CC(=O)N4CCN(c5cccc(Cl)c5)CC4)c3c2c1	-2.47%
CCC1CCC2(CC1)NC(=O)N(CC(=O)Nc1ccc(OC)cc1)C2=O (configuration not stated)	-8.02%
C=CCNC(=O)c1cc2nc(C3CC3)cc(C(F)F)n2n1	37.6%
CCOC(=O)c1cc(OC(=O)c2ccccc2Cl)n(-c2ccccc2)n1	-20.3%
O=C(CSc1cccc[n+]1[O-])c1ccc(-c2ccccc2)cc1	-97.9% (active)
CCCCNC(=O)CN1C(=O)NC(Cc2ccccc2)(Cc2ccccc2)C1=O	-14.4%
CCC(=O)N1CCc2cc(CNC(=O)Nc3ccccc3Cl)ccc21	38.6%
COc1ccc(N2CCN(S(=O)(=O)c3ccc(-c4coc(C)n4)cc3)CC2)cc1	-11.2%

SMILES	activity change, negative = inhibition
Cc1ccc(C)n1-c1nnc(N2CCC(C(=O)NCc3ccccc3Cl)CC2)s1	-16.5%
CCOC(=O)c1ccc(NC(=O)c2csc3c2CCCCC3)cc1	26.3%
CC1CCCCN1CC(=O)N1CCCc2c1c(=O)oc1ccc(OCc3ccccc3)cc21 (configuration not stated)	-2.34%
C=CCSc1nsc(NC(=O)Nc2cccc(C(C)=O)c2)n1	-101% (active)
CCC(=O)N1N=C(c2ccc(OC)cc2)CC1c1cn(-c2ccccc2)nc1-c1cccs1 (configuration not stated)	-16.7%
CC1=C(c2ccc(Cl)cc2)S(=O)(=O)N=C1N1CCN(c2cc(C)ccc2C)CC1	8.61%
CCOC(=O)[C@]12Cc3cc(OC)ccc3[C@H]1N(C(C)C)C(=O)c1ccccc12	-109% (active)
CC1=C(C(=O)N(C(C)C)C(C)C)CC(CC(=O)NCCCCc2ccccc2)C(=O)N1CCC1=CCCCC1 (configuration not stated)	-112% (active)
COc1ccc2c(c1OC)C(=O)OC2Nc1nc(-c2ccccc2)cs1 (configuration not stated)	-104% (active)
C/C(=N\NC(=O)C1(C)CC1(Br)Br)c1ccc(C)cc1C (configuration not stated)	2.84%
COc1ccc(CNC(=O)c2cc3c(=O)[nH]c4ccc(C)cc4c3s2)c(OC)c1	-17.4%
Cn1nnnc1SCCNCc1ccc(Cl)c(Cl)c1	6.59%
c1c2c(cc3sc(N4CCCCC4)nc13)OCCO2	-64.2% (active)
COC(=O)c1cccc(Cn2nnc3sc4c(c3c2=O)CCC(C(C)(C)C)C4)c1 (configuration not stated)	27.6%
Cc1cccc(NC(=O)CN(c2ccc(C(C)C)cc2)S(=O)(=O)c2c(C)nn(C)c2C)c1C	-17.9%
CC(=O)c1ccc(NC(=O)N[C@@H](Cc2ccccc2)C(=O)O)cc1	23.2%
COC(=O)Cn1cnc2scc(-c3ccc(C)c(C)c3)c2c1=O	-22.1%
CC(C)COP(=O)(c1ccc(N(C)C)cc1)C(Nc1ccccc1)c1cccnc1 (configuration not stated)	-101% (active)
O=C(COc1ncnc2ccccc12)NC(=O)NCc1ccccc1	-32.5%
